# Measured values reported in the supplement of paper PMC8728848.
# The entries come from a sample that favours the strongest signals as a whole.
# B1: PX9961J-bvu-499-24-499 (Bacteroides vulgatus) (protein)
# chain: LNTDPSTAVPSDDAIKNIDDAQVALNGIYRLASAHSYYGDNYLYYADCRGEDVQARINKGAGRRVSPYYFFDVTADDNFNITLVWNQPYKVIHQANSLIEKLDAGNAGNARPEEVARIKSEALAMRGLALFDLTRLFGMPYTLDNGASLGVPIEIQTTLEDHAPERNTVAQCYEQVLKDLNDALGGLTKEKHDAYMNYWSVKALLSRVYLYMNDNENALKCAEEVINDNGGIYRLFTHDEYPSVWGKDFNSESLFEFYFTMSEPSGGSGGEGAPMVYADNVKDWNNLILTKAYLDLLNEDPEDVRHVFPHLPENAVADTLPVAAKGQPKYLIKYPGKSGSVTDAVSTVNPQDNDLCILRLSEVYLNAAEAAFKIGNTEKALTYLNAIVTRANPAKSVTSADLSLERILKERRKELVGEGHAFFDYMRNGKSVDRSGGWHLTMPEDARVIAPSDPRVALPIPQTEIDANPNIVQNPR
# Assays:
# Test in all cases: glycan array binding signal (z-score within array); higher = stronger binding
# Settings in all cases: glycan notation: IUPAC condensed, linker removed
# [1] = molecular target: Fuc(a1-2)Gal(b1-3)GlcNAc(b1-3)[Neu5Ac(a2-6)Gal(b1-4)GlcNAc(b1-6)]Gal(b1-4)Glc
# Summary of the method: (§1)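 Columns mapping to the same glycan were averaged after glycan names were converted to IUPAC-condensed notation. The data come from 3228 arrays in the Consortium for Functional Glycomics database, limited to those with an available protein sequence. Binding is reported as a within-array Z-score averaged across arrays of one protein sequence and across linkers.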
# [2] = molecular target: Fuc(a1-3)[Gal(b1-4)]GlcNAc(b1-6)GalNAc
# Summary of the method: as §1
# Gal(a1-2)Gal = molecular target: Gal(a1-2)Gal
# Summary of the method: as §1
# [3] = molecular target: Gal(a1-3)Gal(b1-3)GlcNAc(b1-6)GalNAc
# Summary of the method: as §1
# [4] = molecular target: Gal(a1-3)Gal(b1-3)[Fuc(a1-4)]GlcNAc(b1-2)Man(a1-3)[Gal(a1-3)Gal(b1-3)[Fuc(a1-4)]GlcNAc(b1-2)Man(a1-6)]Man(b1-4)GlcNAc(b1-4)GlcNAc
# Summary of the method: as §1
# [5] = molecular target: Gal(a1-3)[Gal(a1-4)]Gal(b1-4)GlcNAc
# Summary of the method: as §1
# Gal(a1-4)Gal(b1-4)Glc = molecular target: Gal(a1-4)Gal(b1-4)Glc
# Summary of the method: as §1
# [6] = molecular target: Gal(b1-3)GlcNAc(b1-2)Man(a1-3)[GlcNAc(b1-4)][Gal(b1-3)GlcNAc(b1-2)Man(a1-6)]Man(b1-4)GlcNAc(b1-4)GlcNAc
# Summary of the method: as §1
# Gal(b1-3)GlcNAc6S = molecular target: Gal(b1-3)GlcNAc6S
# Summary of the method: as §1
# [7] = molecular target: Gal(b1-4)GlcNAc(b1-3)Gal(b1-4)GlcNAc(b1-2)[Gal(b1-4)GlcNAc(b1-3)Gal(b1-4)GlcNAc(b1-6)]Man(a1-6)[Gal(b1-4)GlcNAc(b1-3)Gal(b1-4)GlcNAc(b1-2)Man(a1-3)]Man(b1-4)GlcNAc(b1-4)[Fuc(a1-6)]GlcNAc
# Summary of the method: as §1
# [8] = molecular target: Gal(b1-4)GlcNAc(b1-3)Gal(b1-4)GlcNAc(b1-3)Gal(b1-4)GlcNAc(b1-2)[Gal(b1-4)GlcNAc(b1-3)Gal(b1-4)GlcNAc(b1-3)Gal(b1-4)GlcNAc(b1-6)]Man(a1-6)[Gal(b1-4)GlcNAc(b1-3)Gal(b1-4)GlcNAc(b1-3)Gal(b1-4)GlcNAc(b1-2)Man(a1-3)]Man(b1-4)GlcNAc(b1-4)[Fuc(a1-6)]GlcNAc
# Summary of the method: as §1
# [9] = molecular target: Gal(b1-4)GlcNAc(b1-3)Gal(b1-4)GlcNAc(b1-3)Gal(b1-4)GlcNAc(b1-3)Gal(b1-4)GlcNAc(b1-3)Gal(b1-4)GlcNAc(b1-2)Man(a1-3)[Gal(b1-4)GlcNAc(b1-3)Gal(b1-4)GlcNAc(b1-3)Gal(b1-4)GlcNAc(b1-3)Gal(b1-4)GlcNAc(b1-3)Gal(b1-4)GlcNAc(b1-2)Man(a1-6)]Man(b1-4)GlcNAc(b1-4)GlcNAc
# Summary of the method: as §1
# [10] = molecular target: Gal(b1-4)GlcNAc(b1-3)Gal(b1-4)GlcNAc(b1-3)Gal(b1-4)GlcNAc(b1-3)Gal(b1-4)GlcNAc(b1-3)Gal(b1-4)GlcNAc(b1-2)Man(a1-3)[Gal(b1-4)GlcNAc(b1-3)Gal(b1-4)GlcNAc(b1-3)Gal(b1-4)GlcNAc(b1-3)Gal(b1-4)GlcNAc(b1-3)Gal(b1-4)GlcNAc(b1-2)Man(a1-6)]Man(b1-4)GlcNAc(b1-4)[Fuc(a1-6)]GlcNAc
# Summary of the method: as §1
# [11] = molecular target: Gal(b1-4)GlcNAc(b1-3)Gal(b1-4)GlcNAc(b1-3)Gal(b1-4)GlcNAc(b1-3)Gal(b1-4)GlcNAc(b1-3)Gal(b1-4)GlcNAc(b1-3)Gal(b1-4)GlcNAc(b1-2)Man(a1-3)[Gal(b1-4)GlcNAc(b1-3)Gal(b1-4)GlcNAc(b1-3)Gal(b1-4)GlcNAc(b1-3)Gal(b1-4)GlcNAc(b1-3)Gal(b1-4)GlcNAc(b1-3)Gal(b1-4)GlcNAc(b1-2)Man(a1-6)]Man(b1-4)GlcNAc(b1-4)GlcNAc
# Summary of the method: as §1
# [12] = molecular target: Gal(b1-4)GlcNAc(b1-3)[Gal(b1-4)GlcNAc(b1-6)]Gal(b1-4)GlcNAc
# Summary of the method: as §1
# Gal(b1-4)GlcNAc6P = molecular target: Gal(b1-4)GlcNAc6P
# Summary of the method: as §1
# Gal6P(b1-4)GlcNAc = molecular target: Gal6P(b1-4)GlcNAc
# Summary of the method: as §1
# GalNAc(a1-3)Gal = molecular target: GalNAc(a1-3)Gal
# Summary of the method: as §1
# GalNAc(b1-3)GlcNAc = molecular target: GalNAc(b1-3)GlcNAc
# Summary of the method: as §1
# GalNAc6S(b1-4)GlcNAc = molecular target: GalNAc6S(b1-4)GlcNAc
# Summary of the method: as §1
# GlcA(b1-6)Gal = molecular target: GlcA(b1-6)Gal
# Summary of the method: as §1
# [13] = molecular target: GlcNAc(a1-4)Gal(b1-4)GlcNAc(b1-3)Gal(b1-4)Glc
# Summary of the method: as §1
# [14] = molecular target: GlcNAc(b1-2)Man(a1-3)[GlcNAc(b1-4)][GlcNAc(b1-2)Man(a1-6)]Man(b1-4)GlcNAc(b1-4)[Fuc(a1-6)]GlcNAc
# Summary of the method: as §1
# GlcNAc(b1-3)Gal = molecular target: GlcNAc(b1-3)Gal
# Summary of the method: as §1
# [15] = molecular target: GlcNAc(b1-3)Gal(b1-4)GlcNAc(b1-3)Gal(b1-4)GlcNAc(b1-3)Gal(b1-4)GlcNAc(b1-3)Gal(b1-4)GlcNAc(b1-2)Man(a1-3)[GlcNAc(b1-3)Gal(b1-4)GlcNAc(b1-3)Gal(b1-4)GlcNAc(b1-3)Gal(b1-4)GlcNAc(b1-3)Gal(b1-4)GlcNAc(b1-2)Man(a1-6)]Man(b1-4)GlcNAc(b1-4)[Fuc(a1-6)]GlcNAc
# Summary of the method: as §1
# [16] = molecular target: GlcNAc(b1-3)Gal(b1-4)GlcNAc(b1-3)GalNAc
# Summary of the method: as §1
# [17] = molecular target: Man(a1-3)[Man(a1-6)]Man(a1-6)[Man(a1-3)]Man(b1-4)GlcNAc(b1-4)GlcNAc
# Summary of the method: as §1
# [18] = molecular target: Neu5Ac(a2-3)Gal(b1-3)GlcNAc(b1-3)GalNAc
# Summary of the method: as §1
# [19] = molecular target: Neu5Ac(a2-3)Gal(b1-3)[Fuc(a1-4)]GlcNAc(b1-3)Gal(b1-4)[Fuc(a1-3)]GlcNAc
# Summary of the method: as §1
# [20] = molecular target: Neu5Ac(a2-3)Gal(b1-3)]Neu5Ac(a2-3)Gal(b1-4)]GlcNAc
# Summary of the method: as §1
binder,measurement,setting,value
B1,glycan array binding signal (z-score),[1],-0.281
same,glycan array binding signal (z-score),[2],-0.674
same,glycan array binding signal (z-score),Gal(a1-2)Gal,-0.036
same,glycan array binding signal (z-score),[3],1.19
same,glycan array binding signal (z-score),[4],2.95
same,glycan array binding signal (z-score),[5],3.12
same,glycan array binding signal (z-score),Gal(a1-4)Gal(b1-4)Glc,-0.223
same,glycan array binding signal (z-score),[6],2.45
same,glycan array binding signal (z-score),Gal(b1-3)GlcNAc6S,-0.142
same,glycan array binding signal (z-score),[7],3.83
same,glycan array binding signal (z-score),[8],0.849
same,glycan array binding signal (z-score),[9],4.09
same,glycan array binding signal (z-score),[10],2.67
same,glycan array binding signal (z-score),[11],0.326
same,glycan array binding signal (z-score),[12],-0.048
same,glycan array binding signal (z-score),Gal(b1-4)GlcNAc6P,0.028
same,glycan array binding signal (z-score),Gal6P(b1-4)GlcNAc,-0.613
same,glycan array binding signal (z-score),GalNAc(a1-3)Gal,2.34
same,glycan array binding signal (z-score),GalNAc(b1-3)GlcNAc,0.212
same,glycan array binding signal (z-score),GalNAc6S(b1-4)GlcNAc,2.75
same,glycan array binding signal (z-score),GlcA(b1-6)Gal,0.034
same,glycan array binding signal (z-score),[13],0.01
same,glycan array binding signal (z-score),[14],-0.709
same,glycan array binding signal (z-score),GlcNAc(b1-3)Gal,-0.109
same,glycan array binding signal (z-score),[15],2.84
same,glycan array binding signal (z-score),[16],0.1
same,glycan array binding signal (z-score),[17],-0.181
same,glycan array binding signal (z-score),[18],0.006
same,glycan array binding signal (z-score),[19],-0.506
same,glycan array binding signal (z-score),[20],0.358
